# Measured values as given in PubChem BioAssay AID624300 (Southern Research Specialized Biocontainment Screening …, 2012).
# About 360 (15%) of roughly 2,400 compounds were called active.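 How the source made its calls: active means viability falls under 70% at one or more tested concentrations, taken as toxicity; inactive means viability stays over 70% at every dose.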 The list is a sample of the results. Results with a measured potency or affinity are listed apart.
# Assay: viability loss in HeLa cells – cytotoxicity control for MgcRacGAP inhibitor project, dose response (AID 624300)
# Conditions: CellTiter-Glo luminescence, 24 h; series mostly up to 100 µM
row,Compound,outcome
1,O=C(CN1C(=O)c2ccccc2S1(=O)=O)c1ccc(O)c(O)c1,inactive
2,C=CCn1c(SCC(=O)c2ccc(O)c(O)c2)nnc1-c1cccc(Cl)c1,inactive
3,CC1Cc2ccccc2N1C(=O)CNCCCN(C)C (centres undefined),inactive
4,CN(C)C(=S)N=c1ssc(=S)n1Cc1ccccc1,inactive
5,COc1ccc(NC2CCCN(C(=O)c3csc(C)n3)C2)cc1 (centres undefined),inactive
6,C#CCOCCOCCOCCNc1nc(N2CCN(C(=O)[C@H](CCCCN)n3cc(CN)nn3)CC2)nc(N2CCN(C(=O)[C@H](CCCCN)n3cc(CN)nn3)CC2)n1,inactive
7,C#CCOCCOCCOCCNc1nc(N2CCN(C(=O)[C@H](CCCCN)n3cc(CN)nn3)CC2)nc(N2CCN(C(=O)[C@H](CCC(=O)O)n3cc([C@@H](N)CCCCN)nn3)CC2)n1,inactive
8,Cc1ccc(CCNc2ccc3ccccc3c2)cn1,inactive
9,COc1cc(/C=C/CN2CCN(CCC(C)C)C(CCO)C2)ccc1O (centres undefined),inactive
10,Nc1ccccc1Sc1ccc(C(=O)c2ccccc2C(=O)O)cc1[N+](=O)[O-],inactive
11,COc1ccc(NC2CCCN(C(=O)CCc3cn[nH]c3)C2)cc1 (centres undefined),inactive
12,COc1cccc(C(=O)Nc2cc3c(cc2N2CCCC2)n(C)c(=O)n3C)c1,inactive
13,CCn1c(=O)n(CC)c2cc(N3CCCC3)c(NC(=O)c3ccccc3)cc21,inactive
14,CN=Cc1cc(-c2ccccc2)sc1O,inactive
15,COc1cc(/C=N/NC(=O)C(C)Nc2n[nH]c(=O)[nH]c2=O)ccc1O (centres undefined),inactive
16,COc1ccc(CN2CCN(c3ccccn3)CC2)c(OC)c1C,inactive
17,COc1ccccc1OCC#CCn1ccnc1,inactive
18,COc1cc(C2C(=O)c3ccccc3C2=O)ccc1O,inactive
19,COc1cc(/C=N/N2C(=O)c3ccccc3C2=O)ccc1O,inactive
20,Oc1ccc(/C=N/NC(=S)NCCN2CCOCC2)c(O)c1,inactive
21,Clc1ccc(CNc2ccc(N3CCN(Cc4ccccc4)CC3)cc2)cc1,inactive
22,CC(=O)N1CCN(c2ccc(NCc3ccc(F)cc3)cc2)CC1,inactive
23,CSCCOC(=O)C1=C(C)Nc2ccc(C)cc2S1,inactive

row,Compound,outcome
1,COc1cc(/C=N/n2c(-c3cc(C)[nH]n3)n[nH]c2=S)cc(OC)c1O,inactive
2,COc1cc(OC)c2cc[nH]c2c1,inactive
3,COc1cc(C=C2C(=O)c3ccccc3C2=O)cc(OC)c1OC,inactive
4,C[n+]1c(-c2ccccc2)cc2c(=Cc3ccc([N+](=O)[O-])cc3)c3ccccc3n21,inactive
5,CCOC(=O)c1sc(=S)[nH]c1C,inactive
6,c1cc(CNc2ccc3c(c2)OCO3)ccn1,inactive
7,COc1cccc(CN2CCN(Cc3cccc(Oc4ccccc4)c3)CC2)c1OC,inactive
8,CC1(C)CC(=O)C(C(C2=C(O)CC(C)(C)CC2=O)c2cccs2)C(=O)C1 (centres undefined),inactive
9,COc1ccccc1NS(=O)(=O)c1cc(N)ccc1N1CCCC1,inactive
10,COc1ccc(/C=N/Nc2ccccn2)cc1O,inactive
11,Cc1sc2ncnc(N/N=C/c3ccc(O)cc3)c2c1C,inactive
12,COc1cc(/C=C/C(=O)OCC(=O)Nc2ccc(S(=O)(=O)N3CCCC3)cc2)ccc1O,inactive
13,NC(=O)N/N=C/c1ccc(N2CCOCC2)s1,inactive
14,CNC(=S)N/N=C/c1ccc(N2CCOCC2)s1,inactive
15,COc1cc(/C=N/n2cnnc2)ccc1OC(=O)c1ccncc1,inactive
16,CSc1nc(=S)c2[nH]c(=S)[nH]c2[nH]1,inactive
17,CCCCn1c(C)cc2cc(O)ccc21,inactive
18,COc1ccc(N2CCN(C(=O)c3ccccc3N(C)S(=O)(=O)c3ccccc3)CC2)cc1,inactive
19,COc1cc2c(cc1NCc1ccc3c(c1)OCO3)oc1ccccc12,inactive
20,COc1cc(CNCc2cc(OC)c(OC)c(OC)c2)cc(OC)c1,inactive
21,CCc1cc(/C(Cc2cscn2)=N\O)c(O)cc1O,inactive
22,CCN(CC)c1ccc(NC(=O)COC(=O)CCc2cc(OC)c(OC)c(OC)c2)cc1,inactive
23,O=C(CN1CCN(C/C=C/c2ccccc2)CC1)Nc1ccccc1C(=O)NC1CC1,inactive

row,Compound,outcome
1,COc1ccccc1CNCC(=O)NCc1ccc(C)cc1,inactive
2,COc1cc(CNCc2ccccc2C(F)(F)F)cc(OC)c1,inactive
3,CCn1c2ccccc2c2cc(NC(=O)CNC)ccc21,inactive
4,CCn1c2ccccc2c2cc(N)ccc21,inactive
5,COc1ccc(/C=N\NC(=O)c2ccc(=O)[nH]n2)cc1O,inactive
6,O=C(c1cccc(F)c1)N1CCN(C2CCCCC2)CC1,inactive
7,CN(C)CCCNc1ncnc2sc(-c3ccccc3)cc12,inactive
8,Cc1cc(C)c(OCCCCN2CCC(C)CC2)c(Br)c1,inactive
9,O=C(CN1CCN(c2ccc(O)cc2)CC1)NC(=O)NCc1ccco1,inactive
10,COc1cc(/C=N\NC(=O)CNC(=O)C2COc3ccccc3O2)ccc1O (centres undefined),inactive
11,Oc1ccc(C2=Nn3c(nnc3-c3ccco3)SC2)cc1O,inactive
12,CCN(CC)c1ccc(NC(=O)COC(=O)CCC(=O)c2cccs2)cc1,inactive
13,O=C(Cc1coc2cc(O)ccc12)NNC(=O)c1cccs1,inactive
14,CN(C)c1ccc(C(=O)NC2(N3CCC3=O)CCCC2)cc1,inactive
15,Cc1ccc(Nc2c(-c3ccco3)nc3ccccn23)cc1,inactive
16,Cc1ccn2c(NC3CCCC3)c(-c3ccncc3)nc2c1,inactive
17,O=CNc1ccc2c(c1)Cc1cccc(NC=O)c1-2,inactive
18,O=C(CNCc1ccco1)Nc1ccc(Oc2ccccc2)cc1,inactive
19,Cc1ccccc1OCCn1c(=S)[nH]c2c(N)ncnc21,inactive
20,CC1CC(C)CN(CC(=O)NC(c2ccccc2)c2ccccc2)C1 (centres undefined),inactive
21,Cc1c(-c2ccccc2)sc(N)c1C(=O)N1CCOCC1,inactive
22,CCN(CC)c1ccc(NC(=O)C2=CC=CN3CCS(=O)(=O)N=C23)cc1,inactive
23,CCOc1cc(/C=C2\N=C3CCCCCN3C2=O)ccc1O,inactive

row,Compound,outcome
1,CCOC(=O)C1=C(O)/C(=C\c2ccc(O)c(OCC)c2)N=C1C,inactive
2,COc1ccccc1N1CCN(CC(=O)NCC2CCCO2)CC1 (centres undefined),inactive
3,Cc1cc(C)nc(SCC(=O)c2ccc(O)c(O)c2)n1,inactive
4,O=C(CSc1nnnn1-c1ccc(F)cc1)c1ccc(O)c(O)c1,inactive
5,COc1cc(/C=N/NC(=O)c2ccc(N3CCCC3=O)cc2)ccc1O,inactive
6,COc1cccc2cc(C(=O)Oc3ccc(NC(C)=O)cc3)c(=O)oc12,inactive
7,Cc1ccc(C)c(OCC(O)CN2CCC(C)CC2)c1C (centres undefined),inactive
8,Cc1ccc(S(=O)(=O)N2CCN(C(=O)CN3CCN(c4ccc(O)cc4)CC3)CC2)cc1,inactive
9,O=S(=O)(c1ccc2ccccc2c1)N1CCN(c2ccc(O)cc2)CC1,inactive
10,COc1cc(C(=O)N/N=C/c2cn(Cc3ccccc3)c3ccccc23)ccc1O,inactive
11,O=C1CCCC(O)=C1C=Nc1ccc(O)cc1,inactive
12,COc1cc(/C=N/N=C2\CC3CCC2(C)C3(C)C)ccc1O (centres undefined),inactive
13,CCN(CC)c1ccc(/C=N/NC(=O)c2cc3ccccc3[nH]2)cc1,inactive
14,O=C(C[n+]1ccccc1)N/N=C/c1ccc(O)cc1,inactive
15,COc1ccc(C)cc1NC(=O)C(NCC(O)c1ccccc1)c1ccccc1 (centres undefined),inactive
16,CC(=O)N1CCN(c2ccc(NCc3ccccc3)cc2)CC1,inactive
17,CCc1nc(Nc2ccc(N3CCN(C(C)=O)CC3)cc2)c2oc3ccccc3c2n1,inactive
18,COc1cc(/C=C/C(=O)OCC(=O)c2ccc(OC(F)F)cc2)ccc1O,inactive
19,CCN(CC)c1ccc(NC(=O)c2ccc(S(=O)(=O)N3CCOCC3)cc2)cc1,inactive
20,CCN(CC)c1ccc(NC(=O)c2ccc3c(c2)OCO3)cc1,inactive
21,C/C=C(\C)CN1CCN(c2ccc(C)cc2)CC1,inactive
22,COc1cc(/C=C(\C#N)C(=O)c2c[nH]c3ccccc23)cc(OC)c1O,inactive
23,N#C/C(=C/c1ccc(N2CCOCC2)o1)c1nc2ccccc2[nH]1,inactive

row,Compound,outcome
1,N#C/C(=C\c1ccc(N2CCOCC2)o1)c1nc2ccccc2[nH]1,inactive
2,COc1cc(/C=C(\C#N)C(=O)Nc2ccc3c(c2)OCCO3)ccc1O,inactive
3,CN1C=CC=C/C1=C(\C#N)c1nc2ccccc2[nH]1,inactive
4,COc1ccccc1N1CCN(/N=C/c2cc(OC)c(O)c(OC)c2)CC1,inactive
5,COc1ccc(CN2CCN(Cc3ccccc3F)CC2)cc1OC,inactive
6,CN(c1ccccc1)S(=O)(=O)c1cccc(C(=O)NCCc2ccc(O)c(O)c2)c1,inactive
7,COc1cccc(OC)c1C(=O)N1CCN(Cc2ccc3c(c2)OCO3)CC1,inactive
8,COc1cc(/C=C/C(=O)OCC(=O)N(C)Cc2ccccc2)ccc1O,inactive
9,Cc1ccc(C2=NN=C(NC(=O)CSc3nncn3C)SC2)cc1,inactive
10,COc1cc(/C=N/NC(=O)CC2C(=O)NN=C2C)ccc1O (centres undefined),inactive
11,CCN(CC)c1ccc(NC(=O)CN2C(=O)NC3(CCc4ccccc43)C2=O)cc1 (centres undefined),inactive
12,Nc1ccc(C(=O)c2ccc3c(c2)OCCO3)cc1N,inactive
13,COc1cc(-c2nc3ccccc3s2)ccc1O,inactive
14,Cc1ccc(S(=O)(=O)Nc2nsc(N)n2)cc1,inactive
15,Oc1ccc(Cc2ccccc2Cl)c(O)c1,inactive
16,CCOc1cc(/C=N/NC(=O)C(C)Sc2ccccn2)ccc1O (centres undefined),inactive
17,COc1cc(/C=C/C(=O)OCC(=O)N(CC(C)C)c2c(N)n(Cc3ccccc3)c(=O)[nH]c2=O)ccc1O,inactive
18,COc1cc(/C=N\Nc2cc(=O)n(C)c(=O)n2C)ccc1O,inactive
19,COc1ccc(Nc2ccccc2)c(C)c1,inactive
20,O=[N+]([O-])c1cc([N+](=O)[O-])c2nonc2c1Nc1ccccc1O,inactive
21,Cc1cc(C)c(C)c(S(=O)(=O)N2CCN(c3ccc(O)cc3)CC2)c1C,inactive
22,CCOc1cc(/C=N\NC(=O)c2c(C)nc3ccccn23)ccc1O,inactive
